ERG Ets-DNA blk = inhibitors of human ERG Ets domain-DNA interaction. P11308. fluorescence polarization, His-ERG Ets domain / labelled DNA. actives 0.028% (n = 370,000). Potency, µM (top dose mostly 76.9 µM), for inactives: at the highest dose FP activity, negative = inhibition, most hits filed as inhibitors; active = well fitted inhibition curve with a large enough effect in the polarisation, with a control signal flat; inconclusive = small, poorly fitted or top-dose-only effect, or effect the other way, or a change in a side signal; inactive = no such curve, though single readings can be large or run the other way; the % refers to the polarisation;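 also: polarization taken with two DNA probes labelled with fluorescein and Texas red; potency is read from the fitted curve at half-maximal effect; % of control where 0% means no effect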
Target sequence (P11308 whole entry, looked up, the tested form may be a part): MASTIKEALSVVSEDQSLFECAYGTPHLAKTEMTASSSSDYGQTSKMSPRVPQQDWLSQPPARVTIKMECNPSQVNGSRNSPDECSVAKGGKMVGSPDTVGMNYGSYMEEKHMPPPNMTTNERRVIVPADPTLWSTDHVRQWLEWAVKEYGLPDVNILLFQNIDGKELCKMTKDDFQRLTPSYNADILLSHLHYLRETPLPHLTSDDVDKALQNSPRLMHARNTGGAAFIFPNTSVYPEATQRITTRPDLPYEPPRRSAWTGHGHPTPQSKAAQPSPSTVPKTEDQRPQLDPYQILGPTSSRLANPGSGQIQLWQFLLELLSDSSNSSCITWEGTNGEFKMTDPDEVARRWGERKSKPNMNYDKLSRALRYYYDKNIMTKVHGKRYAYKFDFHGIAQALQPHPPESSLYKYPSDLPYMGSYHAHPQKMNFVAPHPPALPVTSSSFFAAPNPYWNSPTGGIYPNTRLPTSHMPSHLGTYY
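His-tagged ERG Ets domain (1 uM in the protein solution; 300mM KCl, 50mM Tris-HCl, 1mM EDTA, 1mM DTT, pH 7.5) received compound, then a probe mix of 5 nM fluorescein-DNA and 100nM Texas-615-DNA. Fluorescence polarization was read for both dyes.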
MmCpn inh = inhibitors of Methanococcus maripaludis chaperonin TRiC (MmCpn); purified Mm-Cpn ATPase, ADP Transcreener TR-FRET; Potency, µM (highest dose often 76.9 µM), without a hit: top-dose activity, negative = inhibition, usual class: inhibitors; actives 0.031% (n = 330,000); also: potency is read from the fitted curve at half-maximal effect; % is scaled to controls: 0 for no effect and ±100 for the full control effect; nearly all actives have a fitted effect of over 80% in size
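Compound-treated chaperonin, 25 nM final, turns over 10 uM ATP at 37°C for 30 min following a 10 min preincubation; ADP generated competes with ADP-d2 for Eu-cryptate antibody, lowering FRET.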
RGS4 inh = inhibitors of human regulator of G protein signaling 4; P49798; Transcreener GDP fluorescence polarization, RGS4-accelerated GTP hydrolysis; Potency, µM (top dose mostly 114 µM), for inactives: at the top dose activity change, negative = inhibition, usual class: inhibitors; actives 0.039% (n = 390,000); also: potency is read from the fitted curve at half-maximal effect; % is scaled to controls: 0 for no effect and ±100 for the full control effect; nearly all actives have a fitted effect of over 75% in size
Target sequence (P49798 whole entry, looked up): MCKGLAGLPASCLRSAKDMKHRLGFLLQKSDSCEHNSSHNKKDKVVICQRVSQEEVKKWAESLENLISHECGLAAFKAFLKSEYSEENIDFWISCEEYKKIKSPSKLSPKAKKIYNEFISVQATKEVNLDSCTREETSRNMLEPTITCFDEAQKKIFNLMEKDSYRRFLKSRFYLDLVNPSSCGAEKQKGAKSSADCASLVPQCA
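MLSMR compounds (23 nl, pin-transferred) preincubated 10 min at room temperature with a 500nM (2x) first reagent, then RGS4 at 900nM (2x) plus Transcreener GDP mix added; fluorescence polarization (620/688 nm) read before and after 90 min at 30 °C.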
CCT chaperon mod = modulators of cytosolic chaperonin (CCT/TRiC) activity | purified chaperonin ATPase assay, HTRF ADP detection, 30 min | activity change, % (concentration not given with the values), hits read low | actives 0.3% (n = 360,000) | AID 651819; in the data active = activity change below about -30%; also: % is scaled to controls: 0 for no effect and ±100 for the full control effect
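First, chaperonin was dispensed at 40 nM or 20 nM final depending on batch activity. Next, compounds were pinned at 76 uM and ATP added at 10 uM. After 30 min at 37 °C, ADP detection reagents ran 30 min at ambient temperature.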
PTHR1 ag = activates the human parathyroid hormone receptor PTHR1 | Q03431 | HEK293 GP2 PTHR1 cells, GloSensor cAMP luminescence, 1 h | actives 0.075% (n = 410,000) | Potency, µM (top dose mostly 115 µM), without a hit: at the highest dose activation, usual class: activators; also: potency is read from the fitted curve at half-maximal effect; nearly all actives have a fitted effect of over 55% in size
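HEK-293-derived GP2 cells expressing PTHR1 and a GloSensor cAMP reporter, 3,000/well, plated overnight, given luciferin plus IBMX (each 0.5 mM as added) for 1 h at 37 °C, then compound for 1 h at 37 °C. Luminescence was read after 15 min at room temperature.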
Starred values were filed as active, the others as inactive; i = inactive; ? = inconclusive; . = no result shown; [ ] = another dose, or the depositor's remark. Rows were chosen to be rich in hits. Some 0.36% of all compounds tested hit in one or more screens of this group. Unless noted, calls follow the shape of the dose curve; as a rule, active = well fitted curve in the direction sought with a large enough effect; inconclusive = small, poorly fitted or top-dose-only effect, or another doubt; inactive = no such curve, though single readings can be large; an effect the other way counts as inactive or inconclusive.

SMILES | ERG Ets-DNA blk | MmCpn inh | RGS4 inh | CCT chaperon mod | PTHR1 ag
O=C(O)C1CCCN1S(=O)(=O)c1cc(Cl)ccc1Cl (configuration not stated) | . | 0.0% | 15.5% | -56.0* | -17.8%[57.5 µM]
COc1ccc(-c2nc3ccccc3o2)cc1NC(=O)CSc1ccc(Cl)cc1 | -4.3% | 0.8% | -28.5% | -89.9* | -22.0%
CC1CCCCC1NC(=S)NC(=O)c1ccccc1Cl (configuration not stated) | -6.6% | -1.1% | -12.4% | 1.3 | -19.4%
CCOC(=O)CN1N=C(/C=C/c2ccc(OCC)cc2)CCC1=O | 11.4% | 0.1% | -8.7% | -8.1 | -8.5%
CN1C=CC=C/C1=C1/SC(=S)N(Cc2ccccc2)C1=O | -5.1% | 0.1% | -26.5% | -62.2* | i
CCOC(=O)NN1C(=O)c2ccccc2NC1c1cccnc1 (configuration not stated) | 1.8% | 1.2% | -21.3% | -4.7 | -21.8%
CN(C)c1ccc(NC(=O)COC(=O)c2cc(Cl)ccc2[N+](=O)[O-])cc1 | 7.1% | 1.9% | -10.9% | -90.1* | 0.7%
COc1ccc(-c2cc(C(=O)Nc3cc(OC)c(OC)c(OC)c3)no2)cc1 | -4.5% | 0.2% | 9.5% | -34.0* | -20.5%
CC1CCC(NC(=O)C2CCN(c3nc4ccccc4s3)CC2)CC1 (configuration not stated) | -8.9% | -0.5% | -23.0% | -36.3* | -39.0%
COc1ccc(-c2csc(NC(=O)c3ccc(S(=O)(=O)N4CCc5ccccc5C4)cc3)n2)c(OC)c1 | 4.0% | 50.1µM* | 1.2% | 0.2 | i
COc1ccc(-c2noc(CCC(=O)N3CCN(c4ccccc4OC)CC3)n2)cc1 | -6.5% | 1.2% | 18.0% | -39.4* | -89.1%
COc1ccc(CCNC(=O)c2ccc(N3CCCC3=O)cc2)cc1OC | 8.5% | -1.4% | 15.8% | -31.8* | i
Cc1ccc(OCC(=O)NCc2cccnc2)cc1 | 2.3% | 1.8% | -20.4% | 0.5 | -2.3%
CC1CC=CC2C1C(=O)N(Cc1ccccc1)C2c1ccoc1 (configuration not stated) | . | . | -4.7% | . | .
NC(=O)C1CCN(c2nc(-c3ccc4c(c3)OCO4)cs2)CC1 | . | -0.4% | . | . | .
CCOC(=O)Cc1ccc(NC(=O)N2CCc3c(sc4c3CCCC4)C2c2ccc(F)cc2)cc1 (configuration not stated) | -4.0% | . | -5.6% | . | i
C=CCOc1ccc(C(=O)/C=C2/C(=O)Nc3ccccc32)cc1 | -7.6% | -2.4% | -2.0% | -44.9* | -21.0%
Cn1c(SCc2cccc([N+](=O)[O-])c2)nc2ccccc2c1=O | 9.9% | 0.3% | -13.2% | -39.4* | -94.2%
CSc1ccc(-c2sc(Nc3ccccc3)n[n+]2-c2ccc(F)cc2)cc1 | -0.6% | ? | -39.4% | 2.5 | -19.2%
CCC(C)Nc1sc(S(=O)(=O)CC)nc1S(=O)(=O)c1ccc(C)cc1 (configuration not stated) | -7.5% | . | -8.4% | . | -8.0%
CCOc1ccc(OCC)c(NC(=O)c2cc(S(=O)(=O)N3CCCC3)cn2C)c1 | -6.0% | . | -11.2% | . | -21.3%
O=C(NCc1ccccc1Cl)c1cnc2sc(N3CCOCC3)nn2c1=O | 6.5% | . | 6.9% | . | i
O=C1NC(=O)c2cc(Nc3ccccc3)c(Nc3ccccc3)cc21 | . | . | 18.9µM* | . | .
CC(C)(C)c1ccc(NS(=O)(=O)c2ccc(N)cc2)cc1 | -1.6% | -1.9% | -7.4%[56.9 µM] | -1.3 | i
Cc1nn(C)c2c1c(-c1ccccc1)cc(=O)n2Cc1ccccc1C#N | -2.6% | . | -19.2% | . | i
SMILES | ERG Ets-DNA blk | MmCpn inh | RGS4 inh | CCT chaperon mod | PTHR1 ag
CC1Oc2ccccc2C=C1/C=C1/SC(N2CCOCC2)=NC1=O (configuration not stated) | -15.0% | -0.2% | 11.8% | -38.6* | -31.0%
COc1ccc(CCNC(=O)C2CCN(S(=O)(=O)c3cccc4cccnc34)CC2)cc1OC | 0.8% | -2.1% | -66.7%[56.9 µM] | -46.1* | -10.0%
C/C=N\NC(=O)CNC(=O)CNC(=O)c1ccccc1 | 35.5µM* | 0.4% | ? | -2.9 | i
CC(C)(C)n1nnnc1C(c1ccccc1)N1CCc2ccccc2C1 (configuration not stated) | -4.0% | -7.8% | 39.0% | -57.4* | i
C=C1CCN(C(Cc2ccccc2)C(=O)O)S(=O)(=O)c2ccccc21 (configuration not stated) | . | . | -4.6% | . | .
Cc1cc(C)c(NC(=O)CSc2ncc3c(n2)-c2cc(Cl)ccc2N(C)S3(=O)=O)c(C)c1 | 9.5% | . | -9.9% | . | -22.6%
O=C(Cn1cnc2ccccc2c1=O)N1CCN(Cc2ccc3c(c2)OCO3)CC1 | -2.1% | -22.7% | 10.4% | -54.3* | -9.8%[57.5 µM]
CCCn1c(CCc2ccccc2)nnc1SCC(=O)N1CCCC1 | -12.8% | -0.6% | -10.7% | 2.2 | i
CCc1cccc(NC(=O)C(Cc2ccccc2)n2cccc2)c1 (configuration not stated) | 0.3% | . | 3.2% | . | -18.0%
COc1ccc(NC(=O)CN(C)C(=O)CCC2CCCC2)cc1 | -5.8% | 0.6% | 29.9% | -35.9* | i
Cc1oc2c(c(C)cc3oc(=O)c(CC(=O)N[C@@H](C)C(=O)O)c(C)c32)c1C | -18.2% | -3.9% | 6.5% | -32.7* | -24.8%
O=C(Nc1cccc(C(F)(F)F)c1)c1csc(-c2ccncc2)n1 | 25.9% | 1.0% | -21.4% | -3.1 | -43.0%
CC1=C(c2ccc(C)c(C)c2)S(=O)(=O)N(Cc2ccc(C(=O)NCc3ccc(C)cc3)cc2)C1=O | 1.1% | . | 3.1% | . | i
Cc1c(C(=O)N2CCOCC2)c(S(=O)(=O)Nc2ccccc2)c(C)n1C | -0.6% | 0.0% | -8.1% | -53.4* | -19.0%
O=C(N/N=C/c1c[nH]c2ccccc12)c1ccccc1 | 0.9% | 0.0% | -7.5% | -0.8 | i
CCOc1ccc(-n2nc3ccc(NC(=O)COc4ccccc4C)cc3n2)cc1 | -6.0% | . | 25.0% | . | -29.3%
COc1ccc(C(=O)NC(=S)Nc2nc(C)c(C(=O)N(C)C)s2)cc1 | -3.0% | -0.9% | -6.7% | -2.3 | -1.9%[57.5 µM]
CCCCN(C(=O)c1ccc(N2C(=O)c3ccccc3C2=O)cc1)c1c(N)n(CC(C)C)c(=O)[nH]c1=O | -14.6% | -4.3% | -9.5% | -2.3 | i
Cc1ccc(S(=O)(=O)N2CCCc3cc(NC(=O)c4ccc(C(F)(F)F)cc4)ccc32)cc1 | 6.8% | . | 9.6% | . | -15.4%
O=C(CCS(=O)(=O)c1ccc(Br)cc1)NCc1ccc(F)cc1 | 0.9% | 0.0% | -50.9% | -79.8* | i
Nc1nc2ccc(C(=O)Nc3ccccc3)cc2s1 | 7.8% | -0.6% | -4.8% | 0.6 | 3.98µM*
Cc1cc(Cl)ccc1OCC(=O)NNC(=O)c1ccco1 | 12.2% | 1.7% | 14.3% | -38.9* | ?

Source: PubChem BioAssay
